High-throughput results from PubChem BioAssay.
ssDAF12 agonist: S. stercoralis DAF-12 nuclear receptor activators, primary screen, cell-based, luminescence, HEK293, GRIP1 co-expression, lit1-tk-luc; HEK293 ssDAF-12/GRIP1 lit1-tk-luc reporter; % of 3 µM dafachronic acid response; Nuclear hormone receptor DAF-12 (Strongyloides stercoralis); AID 652126, 2013; activation, % at 6.8 µM; 370,000 compounds, 1% hits;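 active = activation above the mean over all tested compounds plus 3 SD, cut at about 0.9% in these data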;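 also: 0% = DMSO-only wells and 100% = 3 µM delta7-dafachronic acid wells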
DAX1 inh-1: DAX1 (NR0B1) inhibitors on StAR promoter, primary screen, cell-based, luminescence, SF-1 (NR5A1), full-length DAX-1; HEK293T StAR-luciferase reporter, SF-1/DAX-1 repression relief; inhibition, % at 6.8 µM; 370,000 compounds, 1.1% hits;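 active = inhibition above the mean over all tested compounds plus 3 SD, cut at about 3.6% in these data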;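 also: 0% = DAX-1 cells with DMSO and 100% = cells lacking DAX-1 with DMSO; higher inhibition means more luminescence from relief of DAX-1 repression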
hcDAF-12 act: H. contortus DAF-12 nuclear receptor activators, primary screen, cell-based, luminescence, HEK293, lit1-tk-luc reporter | HEK293 hcDAF-12 lit1-tk-luc reporter; 0% DMSO, 100% Δ7-dafachronic acid | activation, % at 6.8 µM | 370,000 compounds, 1.4% hits;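 active = activation above the mean of all tested compounds plus 3 SD, cut at about 5.5% in these data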;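 also: 100% = response to 3 µM Δ7-dafachronic acid high control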
hgDAF-12 ag: H. glycines DAF-12 receptor agonists, primary screen, cell-based, luminescence, HEK293, GAL4 fusion, UAS-luciferase | Nuclear hormone receptor DAF-12 (Heterodera glycines), GAL4 fusion | HEK293 GAL4-hgDAF12 UAS-luciferase reporter, agonist luminescence; normalized to butyrate control | activation, % at 6.8 µM | 370,000 compounds, 1.8% hits | AID 687014, 2013;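 active = activation above a cutoff set at the mean of all screened compounds plus 3 SD, cut at about 10% in these data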;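 also: 0% = DMSO wells and 100% = sodium butyrate wells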
DAX1 inh-2: DAX1 (NR0B1) inhibitors, primary screen, cell-based, HEK293, Gal4-DAX1, luciferase luminescence. inhibition, % at 6.75 µM. AID 504766, 2011. Nuclear receptor subfamily 0 group B member 1 (Homo sapiens), P51843. 340,000 compounds, 0.99% hits. HEK293 Gal4-DAX1 luciferase reporter;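 active = inhibition above the mean over all tested compounds plus 3 SD, cut at about 4.2% in these data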;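 also: 0% = DAX1-transfected cells with DMSO and 100% = empty-vector control cells with DMSO; inhibition shows as a rise in luminescence from relieved DAX1 repression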
Target sequence (P51843 207-470 limits assumed): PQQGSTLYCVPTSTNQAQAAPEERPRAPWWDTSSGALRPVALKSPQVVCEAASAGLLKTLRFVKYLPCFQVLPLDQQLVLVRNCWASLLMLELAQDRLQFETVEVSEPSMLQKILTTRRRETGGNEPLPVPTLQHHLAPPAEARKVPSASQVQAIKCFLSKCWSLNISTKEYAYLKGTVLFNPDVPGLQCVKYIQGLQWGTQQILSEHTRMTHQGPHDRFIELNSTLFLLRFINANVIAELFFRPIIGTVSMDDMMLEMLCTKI
* hit, by the source's call; . = no result given. Hits are enriched below; roughly 4.1% of the tested compounds scored in any of these assays.

SMILES	ssDAF12 agonist	DAX1 inh-1	hcDAF-12 act	hgDAF-12 ag	DAX1 inh-2
Cc1nc2ccc(NC(=O)c3cnc(Cl)c(Cl)c3)cc2s1	-1	1	1	8	0
CC(=O)Nc1cccc(OCC(=O)Nc2sccc2C(N)=O)c1	0	2	3	12*	2
CC(C)c1ccc(NC(=O)C2(C)Cc3c(-c4ccc5c(c4)OCO5)ccnc3O2)cc1 (stereo unspecified)	-2	-1	0	2	.
CC(C)CC(O)(CC(C)C)c1cn(C(=O)N(c2ccccc2)c2ccccc2)nn1	-1	.	0	-2	.
CCCc1cc(=O)oc2cc(OCC(=O)Nc3ccccn3)ccc12	0	4.0*	1	9	1
O=C(Nc1ccc(Nc2ccccc2)cc1)c1ccc(Cl)cc1Cl	-1	-1	-1	2	.
COC(=O)c1ccc(NC(=O)Nc2ccc(F)cc2F)cc1	-2	0	-1	13*	0
CC(C)Cn1c2c(c(=O)[nH]c1=O)C(NS(=O)(=O)c1ccc(Cl)cc1)(C(F)(F)F)C(=O)N2 (stereo unspecified)	-1	0	2	-2	4.3*
COc1ccc(CCC(=O)Nc2ccc(S(=O)(=O)N3CCOCC3)cc2)cc1OC	-2	0	-2	-2	-1
COc1ccc(NC(=O)NNC(=O)CCn2nc(C)c([N+](=O)[O-])c2C)cc1OC	0	1	0	0	.
Cc1c(OCC(=O)N[C@@H](Cc2ccccc2)C(=O)O)ccc2c3c(c(=O)oc12)CCC3	-1	0	-2	0	2
Cc1ccc(-c2ccc(NC(=O)C3C4C=CC(C4)C3C(=O)O)cc2)o1 (stereo unspecified)	-1	1	1	13*	0
CCN1CCN(C(=O)c2cc3sccc3n2CC(=O)c2ccccc2)CC1	1.2*	2	2	0	0
NNC(=O)c1ccc(CSc2nc3ccccc3s2)cc1	-1	0	6.1*	11*	-1
COc1ccc2cc(CCOC3CCCCO3)ncc2c1 (stereo unspecified)	0	2	6.5*	9	2
C/C(=N/NC(=O)Nc1ccccc1)c1ccc(C)cc1	-1	0	-2	-2	2
O=C(Nc1ccc2c(c1)OCO2)Nc1cnccn1	-1	0	0	6	2
Cc1cc(C)nc(NC(=S)Nc2cccc(F)c2)c1	-1	0	0	5	3
COc1ccc(CCCC(=O)O)c(C)c1	1.5*	0	0	-1	1
CCOC(=O)Cn1nnnc1C(C(C)C)N(Cc1cccs1)Cc1cc2cc(C)ccc2[nH]c1=O (stereo unspecified)	-2	-1	0	-1	4.3*
Cc1ccc(/C=N/Nc2nc(Cl)c(Cl)cc2Cl)s1	0.9*	1	5	5	4.3*
COc1ccc(C(=O)NNC(=S)NC(=O)c2ccc(OC)cc2)cc1	-1	-1	0	3	1
Oc1ccc(-c2csc(Nc3cccc4ccccc34)n2)cc1O	2.1*	0	1	4	2
C/C(N)=C(/C#N)C(=O)CSc1nn(-c2ccc(Cl)cc2)c(=S)s1	-1	2	0	10*	2
Cc1cccc(C2CC(c3ccccc3)Nc3ncnn32)c1 (stereo unspecified)	-2	0	-1	-1	5.6*
SMILES	ssDAF12 agonist	DAX1 inh-1	hcDAF-12 act	hgDAF-12 ag	DAX1 inh-2
O=C(OC12CCCN(C1)/C(=C/c1cccc(Cl)c1)C2)c1ccc(Cl)cc1 (stereo unspecified)	-1	1	2	-3	.
COc1ccc(/C=N\Nc2ccccn2)c(OC)c1	1	2	5	11*	2
Cc1ccnc(NC(=O)c2cc(-c3ccc(Cl)s3)nc3ccccc23)c1	0	1	0	2	4.7*
COc1cc(C(=O)N/C(=C\c2cn(C)c3ccccc23)C(=O)NCCCO)cc(OC)c1OC	-2	0	-1	-2	4.7*
C(=C\c1ccccc1)/CSc1ccccn1	-1	2	3	7	4.4*
CC(=O)c1ccc(-c2nnc(CCC(=O)N(C)Cc3cccc4cnccc34)o2)s1	-1	-1	-1	-1	1
Cc1nc2sc(C(=O)NCc3ccc4c(c3)OCO4)c(N)c2c(C)c1Cl	-1	0	-3	-1	.
CC(C)C[C@@H](CN1CCC[C@@H]1CN1C(=S)NC[C@@H]1Cc1ccccc1)N1C[C@H](Cc2ccc(O)cc2)N(CC2CCCCC2)C1=S	0	0	0	-2	.
O=C(Cn1nnc(-c2ccccc2F)n1)Nc1ccc(Cl)cc1	-1	1	-1	-2	.
Clc1ccc(/C=N/NC(=Nc2ccccc2)c2ccccn2)c(Cl)c1	0	3	6	12*	3
c1ccc(-n2cnnc2SCc2nc3ccccc3s2)cc1	1.0*	1	5	7	3
CCOc1ccc(-n2c(SCc3nc4ccccc4[nH]3)nnc2-c2cccc(Cl)c2)cc1	-2	-1	-2	1	.
O=C(O)c1nn(Cc2nc3ccccc3o2)c(=O)c2ccccc12	0	0	5.9*	-1	0
O=c1cc(-c2ccco2)oc2ccc(Cl)cc12	-1	0	-1	0	0
CCCc1nc2ccccc2c(=O)n1NC(=O)c1c(O)c2ccccc2n(C)c1=O	0	0	-1	2	0
COC(=O)C1=C(C)Nc2ccc(C)cc2S1	0	1	2	5	4.2*
Cc1cc(NC(=O)Cn2nnc(-c3ccccc3NC(=O)c3ccccc3F)n2)no1	1.4*	0	-1	2	2
Cc1nc(/C(N)=N/OC(=O)c2c(-c3ccccc3Cl)noc2C)cs1	-2	0	0	-3	5.9*
O=C(CSc1ccccc1)NC1CCCCN(Cc2cccc(Cl)c2)C1=O (stereo unspecified)	-2	-1	-5	-4	.
CC(CN1CCOCC1)OC(=O)c1ccc2c(c1)OCCO2 (stereo unspecified)	0	1	4	11*	2
CCCCNS(=O)(=O)/C=C/c1ccc(OC)cc1CNC(=O)OC(C)(C)C	0	-1	-2	-1	.
COc1ccccc1-c1cnc(C(O)c2ccc(C(C)(C)C)cc2)[nH]1 (stereo unspecified)	-1	-1	-1	-2	.
CC(C)N(C)c1ncnc2c1ncn2[C@H]1CN(Cc2cccnc2)C[C@@H](CO)O1	8.1*	-1	-1	-1	.
O=C(Nc1cccc2cccnc12)c1cccc([N+](=O)[O-])c1	-1	0	0	4	1
